Data reported in PMC5540273 (PLoS ONE, 2017).

Assays:
Conditions in all cases: concentration: 1 μM, replicates: in singlicate; n = 1
TTK = test system: TTK
TXK = test system: TXK
[1] = test system: TYK2(JH1domain-catalytic)
[2] = test system: TYK2(JH2domain-pseudokinase)
TYRO3 = test system: TYRO3
ULK1 = test system: ULK1
ULK2 = test system: ULK2
ULK3 = test system: ULK3
VEGFR2 = test system: T1, VEGFR2
T1 construct: gene KDR

VPS34 = test system: T2, VPS34
T2 construct: gene PIK3C3

VRK2 = test system: VRK2
WEE1 = test system: WEE1
WEE2 = test system: WEE2
WNK1 = test system: WNK1
WNK2 = test system: WNK2
WNK3 = test system: WNK3
WNK4 = test system: WNK4
YANK1 = test system: T3, YANK1
T3 construct: gene STK32A

YANK2 = test system: T4, YANK2
T4 construct: gene STK32B

YANK3 = test system: T5, YANK3
T5 construct: gene STK32C
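Also: KINOMEscan kinase panel screen.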

Row | SMILES | %Inh (TTK) [%] | %Inh (TXK) [%] | %Inh [1] [%] | %Inh [2] [%] | %Inh (TYRO3) [%] | %Inh (ULK1) [%] | %Inh (ULK2) [%] | %Inh (ULK3) [%] | %Inh (VEGFR2) [%] | %Inh (VPS34) [%] | %Inh (VRK2) [%] | %Inh (WEE1) [%] | %Inh (WEE2) [%] | %Inh (WNK1) [%] | %Inh (WNK2) [%] | %Inh (WNK3) [%] | %Inh (WNK4) [%] | %Inh (YANK1) [%] | %Inh (YANK2) [%] | %Inh (YANK3) [%]
1 | COc1ccc(C2=C(Nc3cccc(C(=O)O)c3)C(=O)NC2=O)cc1 [SB-390765] | 10 | 21 | 0 | 0 | 22 | 16 | 8 | 28 | 21 | 33 | 0 | 0 | 16 | 49 | 15 | 23 | 24 | 0 | 0 | 0
2 | O=C(Nc1ccc2c(c1)OCO2)NC1CCN(c2ccnc(Nc3ccc(F)cc3)n2)C1 (stereo not drawn) [GSK1379724] | 26 | 43 | 9 | 33 | 0 | 9 | 0 | 16 | 0 | 0 | 0 | 11 | 4 | 8 | 3 | 31 | 11 | 9 | 0 | 5
3 | Cc1ccc(NC(=O)Nc2cc(C(C)(C)C)nn2-c2ccccc2)cc1 [GSK1014915] | 4 | 0 | 25 | 4 | 7 | 17 | 0 | 13 | 6 | 0 | 0 | 0 | 7 | 9 | 0 | 13 | 25 | 13 | 5 | 7
4 | Cc1cccc(-c2nc(Nc3ccncc3)c3ccccc3n2)n1 [GW855857] | 10 | 11 | 8 | 40 | 0 | 0 | 0 | 8 | 0 | 52 | 0 | 23 | 8 | 0 | 0 | 0 | 0 | 0 | 0 | 0
5 | Cn1cncc1-c1ccc2ncnc(Nc3ccc(OCc4ccccc4)cc3)c2c1 [GW320571] | 19 | 34 | 29 | 0 | 3 | 25 | 0 | 14 | 0 | 23 | 0 | 16 | 14 | 1 | 15 | 3 | 0 | 94.2 | 16 | 7
6 | Cn1ccc2ncnc(Oc3cccc(C(=O)Nc4ccccc4)c3)c21 | 0 | 0 | 0 | 0 | 0 | 0 | 6 | 9 | 59 | 11 | 0 | 5 | 0 | 0 | 0 | 0 | 0 | 11 | 1 | 29
7 | COc1cc2nccc(Nc3ccc(NC(=O)c4ccc(C)cc4)c(O)c3)c2cc1OC.Cl [GW440132] | 0 | 10 | 0 | 1 | 0 | 21 | 0 | 7 | 0 | 14 | 0 | 2 | 11 | 7 | 14 | 14 | 0 | 11 | 0 | 16
8 | O=S(=O)(c1ccc(-c2ccnc3[nH]ccc23)cc1)N1CCCC1 [GSK846226] | 20 | 9 | 62 | 20 | 0 | 19 | 0 | 27 | 15 | 46 | 0 | 8 | 2 | 5 | 7 | 3 | 0 | 11 | 0 | 0
9 | CCCc1ccc(S(=O)(=O)NC2CCN(c3ccnc(Nc4ccc(F)cc4)n3)C2)cc1 (stereo not drawn) [GSK1379715] | 0 | 73 | 26 | 30 | 0 | 16 | 0 | 4 | 0 | 0 | 7 | 6 | 0 | 17 | 0 | 20 | 4 | 18 | 0 | 100
10 | COC(=O)c1c(-c2ccccc2)c2cc(C(=O)O)ccc2c(=O)n1Cc1ccccc1 | 4 | 0 | 0 | 4 | 7 | 0 | 0 | 0 | 0 | 9 | 0 | 0 | 0 | 0 | 0 | 0 | 3 | 0 | 3 | 2
11 | O=C(Nc1n[nH]c2nc(-c3nccs3)c(Br)cc12)C1CCCC1 [SB-742609] | 13 | 27 | 18 | 31 | 0 | 5 | 0 | 18 | 0 | 0 | 34 | 0 | 1 | 10 | 0 | 19 | 0 | 4 | 0 | 28
12 | Cc1ccc(C(=O)Nc2ccc(Nc3ccnc4cc(-c5ccccn5)ccc34)cc2O)cc1.Cl [GW440146] | 0 | 5 | 28 | 19 | 0 | 0 | 0 | 3 | 13 | 0 | 0 | 39 | 0 | 10 | 8 | 36 | 39 | 0 | 14 | 30
13 | CS(=O)(=O)c1ccc(-c2c(-c3ncn[nH]3)sc(N3CCOCC3)c2C#N)cc1 | 21 | 0 | 0 | 0 | 0 | 3 | 36 | 7 | 8 | 86 | 0 | 0 | 10 | 0 | 11 | 0 | 0 | 27 | 0 | 16
14 | O=C(Nc1n[nH]c2cc(-c3cccc(F)c3F)ccc12)C1CC1 [SB-733894] | 1 | 0 | 1 | 0 | 0 | 0 | 51 | 4 | 20 | 0 | 0 | 0 | 0 | 0 | 0 | 0 | 0 | 0 | 0 | 0
15 | Cc1cc(NCC(c2ccccc2)c2ccccc2)nc(NCc2ccc(C(F)(F)F)cc2)n1 [GW497681] | 0 | 0 | 9 | 23 | 0 | 0 | 0 | 0 | 0 | 0 | 0 | 11 | 0 | 0 | 0 | 27 | 37 | 0 | 0 | 0
16 | Nc1nc(-c2nccs2)c(-c2ccnc3ccccc23)s1 [GW693542] | 14 | 5 | 0 | 9 | 18 | 8 | 0 | 0 | 0 | 0 | 0 | 22 | 9 | 20 | 28 | 35 | 28 | 9 | 3 | 0
17 | COc1ccc(Nc2nccc(NCCNC(=O)Nc3ccccc3F)n2)cc1 [GSK1379901] | 0 | 24 | 26 | 28 | 0 | 0 | 0 | 37 | 0 | 0 | 0 | 13 | 0 | 11 | 0 | 29 | 37 | 0 | 0 | 0
18 | Cc1cccc(-c2nc(Nc3cccc(C(N)=O)c3)c3ccccc3n2)n1 [GW876019] | 0 | 0 | 19 | 25 | 9 | 0 | 0 | 0 | 0 | 4 | 0 | 5 | 9 | 0 | 0 | 0 | 0 | 0 | 0 | 0
19 | O=C(Nc1n[nH]c2nc(-c3nccs3)c(Br)cc12)C1CC1 [SB-742251] | 0 | 0 | 36 | 77 | 0 | 21 | 7 | 0 | 0 | 0 | 0 | 16 | 7 | 23 | 2 | 35 | 51 | 6 | 0 | 7
20 | Cc1ccccc1-n1cnc2c(N)ncnc21 [SKF-97510] | 0 | 0 | 0 | 0 | 25 | 0 | 0 | 0 | 0 | 0 | 0 | 1 | 0 | 0 | 0 | 0 | 0 | 0 | 0 | 0
21 | Cc1cc(-c2ccc3c(c2)CC[C@@H](N[C@@H](C)c2ccccc2)C3)cnc1N.Cl [GW412617] | 0 | 16 | 24 | 6 | 17 | 19 | 8 | 16 | 1 | 68 | 0 | 18 | 11 | 0 | 0 | 7 | 0 | 2 | 4 | 33
